Assay results from the supplement of paper PMC4166925.
± gives the standard deviation of the averaged measurements. In all, about 33,000 sequences were measured (“E-score (dimensionless, -0.5 to 0.5)”: median about -0.046, highest 2% from about 0.36 on). The sample holds the highest values, similar sequences and a random draw of the others, so the mix is not that of the screen.

System: T1, SpTbr T-box DNA-binding domain (GST fusion)
T1 sequence: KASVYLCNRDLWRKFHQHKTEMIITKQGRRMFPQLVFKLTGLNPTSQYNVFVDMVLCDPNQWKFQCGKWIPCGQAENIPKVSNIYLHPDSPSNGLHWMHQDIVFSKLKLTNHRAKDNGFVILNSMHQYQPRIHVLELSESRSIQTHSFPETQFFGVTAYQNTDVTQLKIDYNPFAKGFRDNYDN
Test: PBM E-score of 8-mer (E-score (dimensionless, -0.5 to 0.5)); Tbr is Tbrain of the sea star Patiria miniata (Pm) or the sea urchin Strongylocentrotus purpuratus (Sp); higher = stronger binding preference
Conditions: the construct has about 5 more residues each side
Outline: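 Universal Agilent oligonucleotide arrays, made double-stranded by primer extension, were incubated with 200 nM GST-fused Tbr T-box DNA-binding domain in PBS (pH 7.5). The protein was expressed in BL21 E. coli at 20 °C and purified by glutathione affinity chromatography. After scanning and quantification, the Universal PBM Analysis Suite assigned an enrichment E-score to each ungapped 8-mer, averaged over duplicate arrays.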

Sequence | PBM E-score of 8-mer
ATGAGAAA | -0.221 ± 0.031
CGATCACA | 0.396 ± 0.0068
AAGGTGCG | 0.4522 ± 0.0011
AAAGTGAG | 0.217 ± 0.0053
GAGTGACA | 0.343 ± 0.033
CAGAGTCG | 0.144 ± 0.077
CACCTGGC | 0.389 ± 0.021
ATGACGGA | -0.139 ± 0.0034
CAGAGCTC | -0.265 ± 0.01
GTTTCAAA | -0.327 ± 0.079
GTGATAAA | 0.305 ± 0.051
TCGTGAAA | 0.253 ± 0.054
ACCTAGAA | -0.0152 ± 0.079
CTGAAGCA | -0.141 ± 0.0054
ATACCCTG | -0.119 ± 0.008
ACCGACAC | 0.373 ± 0.0082
AGGTGGCC | 0.075 ± 0.0048
ATGGGCAG | -0.0503 ± 0.058
AGCTGTGA | 0.393 ± 0.0083
AGGTGGGA | 0.433 ± 0.0055
CTGATGCA | 0.0385 ± 0.021
ATCGTCAT | -0.00478 ± 0.05
AGTGTTAA | 0.436 ± 0.021
CACCTTTA | 0.414 ± 0.0042
AAGGGTAA | -0.088 ± 0.0016

Sequence | PBM E-score of 8-mer
GGGCGTTA | 0.2697 ± 0.0022
AATACTGG | -0.329 ± 0.041
AGTGTCAG | 0.371 ± 0.0097
CATAACAA | 0.00154 ± 0.064
AACGCATG | 0.0228 ± 0.0081
GCTTCAAA | 0.0158 ± 0.019
AGCGGTGC | -0.00638 ± 0.018
AACCTCTA | -0.187 ± 0.065
ATCGCTCG | -0.0361 ± 0.046
AGGTGCAA | 0.414 ± 0.005
CTCGCACC | 0.451 ± 0.016
ATTGTCGA | 0.0605 ± 0.042
CAAGTAGA | -0.0961 ± 0.025
CTCGGCCC | -0.0368 ± 0.041
CCACCTAC | 0.248 ± 0.043
GAACAAAA | -0.0265 ± 0.017
GATCAATA | 0.0446 ± 0.036
AGGGTGAT | 0.123 ± 0.024
CTTGACGC | 0.324 ± 0.011
ATGTTATA | -0.0933 ± 0.013
GACCTCGA | -0.0589 ± 0.014
ACTTTCAA | 0.0855 ± 0.0062
AACCTCCG | 0.0095 ± 0.07
ATGGGAAC | -0.109 ± 0.011
ATGCGAAC | 0.154 ± 0.017

Sequence | PBM E-score of 8-mer
TACCTTGA | 0.01 ± 0.065
GGTGTGGA | 0.456 ± 0.014
ACTCGCGC | 0.298 ± 0.038
AGACCTTG | -0.19 ± 0.022
CTCGTCAA | 0.201 ± 0.0083
ACGCGAAG | 0.185 ± 0.027
CCCACCAC | -0.00552 ± 0.018
TGCTAACA | 0.369 ± 0.022
ATTTGGGC | -0.181 ± 0.017
ACCACAAT | -0.0442 ± 0.058
AGTGACGA | 0.329 ± 0.029
GAGCGCGA | 0.279 ± 0.053
TCACCTCA | 0.387 ± 0.0086
TCTGTGAA | 0.329 ± 0.017
CTGCGATA | 0.0968 ± 0.04
ACGGTGTC | 0.271 ± 0.051
ATCTCTCA | 0.171 ± 0.012
CGAGATCG | 0.175 ± 0.058
AGTGTTTG | 0.219 ± 0.041
AGCAGGTG | 0.377 ± 0.00094
ACGGTTAT | 0.0286 ± 0.041
AGTGCTAT | 0.243 ± 0.079
TACTCACA | 0.371 ± 0.0028
